{
  "source": "PubChem BioAssay (EPA / NIEHS)",
  "note": "Activity calls are given as the source filed them. The calls were made as follows: active = hit-call score of the fitted dose curve at least 0.9, where 1 is the maximum; inactive = score below 0.9.",
  "data": [
    {"assay": "ATG_M_19_CIS: Attagene CIS-FACTORIAL HepG2 Assay for M19 Transcription Factor (Internal Marker) (AID 2282939)", "settings": "HepG2 Attagene CIS-FACTORIAL M19 internal marker reporter; actives raise or lower the signal", "method": "ATG_CIS is a cell-based, multiplexed-readout assay that uses HepG2, a human liver cell line, with measurements taken at 24 hours after chemical dosing in a 24-well plate.ATG_M_19_CIS is one of 52 assay component(s) measured or calculated from the ATG_CIS assay. It is designed to make measurements of mRNA induction, a form of inducible reporter, as detected with fluorescence intensity signals by Reverse transcription polymerase chain reaction (RT-PCR) and Capillary electrophoresis technology.Data from the assay component ATG_M_19_CIS was analyzed into 1 assay endpoint. This assay endpoint, ATG_M_19_CIS, was analyzed with bidirectional fitting relative to DMSO as the negative control and baseline of activity. Using a type of inducible reporter, measures of mRNA for gain or loss-of-signal activity can be used to understand the background control at the transcription factor-level as they relate to the gene . Furthermore, this assay endpoint can be referred to as a secondary readout, because this assay has produced multiple assay endpoints where this one serves a background control function. To generalize the intended target to other relatable targets, this assay endpoint is annotated to the background measurement intended target family, where the subfamily is internal marker.\nHuman liver HepG2 cells are transiently transfected with multiple reporter transcription units (MRTUs) in 6-well plates using FuGene 6 reagent (Roche; 3 ml FuGene/1 mg DNA). The MRTU constructs are regulated by a cis-regulating element (promoter). […] A major difference between the CIS and TRANS system is that in CIS activities of endogenous TFs are measured, whereas the TRANS assay evaluates changes in activities of exogenous, chimeric NR-Gal4 proteins. […] At the end of 24 hour incubation, total RNA was isolated using TriZol reagent (Invitrogen). The isolated RNA is then reverse-transcribed using oligo(dT) primer and Mo-MLV reverse transcriptase (Invitrogen) with DNAse I (Ambion) treatment for 30 min. The one-tenth of the produced cDNA was amplified by PCR using Taq DNA polymerase (Invitrogen) and two reporter sequence-specific primers. The PCR products were fluorescently labeled by primer extension with 6-arboxyfluorescein (6-FAM) 5'-labeled reporter sequence-specific primer (2 min at 95 C, 20 s at 68 C and 10 min at 72 C) and these products were digested with 5U of HpaI (New England Biolabs) for 2h at 37 C. The fragments were purified using Qiaquick PCR columns (Qiagen), analyzed on an ABI 3130xL genetic analyzer (Applied Biosystems) with peak positions identified by using a set of X-rhodamine (ROX)-labeled MapMarker1000 molecular weight standards (BioVentures). The raw capillary electrophoresis data was processed using Attagraph software (Attagene).", "values": [
      {"smiles": "COP(=S)(OC)Oc1ccc(Sc2ccc(OP(=S)(OC)OC)cc2)cc1", "outcome": "inactive"},
      {"smiles": "O=C/C=C/c1ccccc1", "outcome": "inactive"},
      {"smiles": "C(=NC1CCCCC1)=NC1CCCCC1", "outcome": "inactive"},
      {"smiles": "CC(C)OC(=O)Nc1ccccc1", "outcome": "inactive"},
      {"smiles": "Cl/C=C\\C[N+]12CN3CN(CN(C3)C1)C2", "outcome": "inactive"},
      {"smiles": "CC(C)c1cccc(C(C)C)c1O", "outcome": "inactive"},
      {"smiles": "ClCCBr", "outcome": "inactive"},
      {"smiles": "Clc1nc(Cl)nc(Cl)n1", "outcome": "inactive"},
      {"smiles": "COS(=O)(=O)c1ccc(C)cc1", "outcome": "inactive"},
      {"smiles": "CNC", "outcome": "inactive"},
      {"smiles": "CC(C)(c1ccc(OCC2CO2)cc1)c1ccc(OCC2CO2)cc1", "note": "(stereo not given)", "outcome": "inactive"},
      {"smiles": "O=C(NCO)NCO", "outcome": "inactive"},
      {"smiles": "NC(=S)Nc1ccccc1", "outcome": "inactive"},
      {"smiles": "CC(C)(c1ccccc1)c1ccc(O)c(C(C)(C)c2ccccc2)c1", "outcome": "inactive"},
      {"smiles": "C=C(C)C#N", "outcome": "inactive"},
      {"smiles": "CC1(C)Cc2cccc(O)c2O1", "outcome": "inactive"},
      {"smiles": "CCOP(=S)(OCC)SCCS(=O)(=O)CC", "outcome": "inactive"},
      {"smiles": "N#CN=C(N)N", "outcome": "inactive"},
      {"smiles": "CC(=O)C(Cl)C(=O)N(C)C", "note": "(stereo not given)", "outcome": "inactive"},
      {"smiles": "O=C(Nc1ccc2[nH]ccc2c1)c1cc2cc(F)ccc2n1Cc1cccc(F)c1", "AC50": "13.7 µM (active)"},
      {"smiles": "CC(=O)OC(c1ccccc1)C(Cl)(Cl)Cl", "note": "(stereo not given)", "outcome": "inactive"},
      {"smiles": "O=C(Cc1ccccc1)c1ccccc1", "outcome": "inactive"},
      {"smiles": "C[C@H]1CCCC(=O)CCC/C=C/c2cc(O)cc(O)c2C(=O)O1", "outcome": "inactive"},
      {"smiles": "CC(=[OH+])/C=C(/C)[O-].CC(=[OH+])/C=C(/C)[O-].CC(=[OH+])/C=C(/C)[O-].[Al]", "outcome": "inactive"},
      {"smiles": "CC(C)(C)CC(C)(C)c1ccc(O)cc1", "outcome": "inactive"},
      {"smiles": "CN(CCCC(=O)c1cccnc1)N=O", "outcome": "inactive"},
      {"smiles": "Nc1ccc(-c2ccc(N)c(Cl)c2)cc1Cl", "outcome": "inactive"},
      {"smiles": "COP(=S)(OC)Oc1cc(Cl)c(Cl)cc1Cl", "outcome": "inactive"},
      {"smiles": "O=Cc1cccc(Oc2ccccc2)c1", "outcome": "inactive"},
      {"smiles": "Oc1cccc2cccnc12", "outcome": "inactive"},
      {"smiles": "CC12CC1(C)C(=O)N(c1cc(Cl)cc(Cl)c1)C2=O", "note": "(stereo not given)", "outcome": "inactive"},
      {"smiles": "ClCc1cccnc1", "outcome": "inactive"},
      {"smiles": "COc1ccc(C=O)cc1OC", "outcome": "inactive"},
      {"smiles": "Clc1ccc(COC(Cn2ccnc2)c2ccc(Cl)cc2Cl)cc1", "note": "(stereo not given)", "outcome": "inactive"},
      {"smiles": "BrCCBr", "outcome": "inactive"},
      {"smiles": "CCC1(c2ccc(N)cc2)CCC(=O)NC1=O", "note": "(stereo not given)", "outcome": "inactive"},
      {"smiles": "CCCCP(CCCC)CCCC", "outcome": "inactive"},
      {"smiles": "Oc1ccc(-c2ccccc2)cc1", "outcome": "inactive"},
      {"smiles": "Fc1ccc(C2(Cn3cncn3)OC2c2ccccc2Cl)cc1", "note": "(stereo not given)", "outcome": "inactive"},
      {"smiles": "Cc1cc(Cl)ccc1O[C@H](C)C(=O)O", "outcome": "inactive"}
    ]}
  ]
}
